Source: PubChem (National Center for Advancing Translational Sciences (NCATS))
Only some compounds are listed: those with a hit (about 10% of all), similar ones and a draw of the others.
G9a inh: qHTS Assay for Inhibitors of Histone Lysine Methyltransferase G9a; G9a H3K9 monomethylation, AlphaScreen, 2 h; Potency, µM (series often up to 102 µM), for the others: at the top dose activity, negative = inhibition, hits mostly inhibitors; 350,000 tested, 8.8% active; also: % is scaled to controls: 0 for no effect and ±100 for the full control effect; nearly all actives have a fitted effect of over 75% in size
Target sequence (Q96KQ7 913-1193 limits assumed): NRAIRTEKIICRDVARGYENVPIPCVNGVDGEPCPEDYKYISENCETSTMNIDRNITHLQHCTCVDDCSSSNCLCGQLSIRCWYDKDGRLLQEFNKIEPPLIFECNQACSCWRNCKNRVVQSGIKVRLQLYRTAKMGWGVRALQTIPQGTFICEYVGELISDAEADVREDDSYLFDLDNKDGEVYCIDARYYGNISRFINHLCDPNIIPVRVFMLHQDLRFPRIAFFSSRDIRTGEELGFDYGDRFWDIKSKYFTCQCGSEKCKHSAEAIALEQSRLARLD
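Quantitative HTS format: methyltransferase activity on a biotin-tagged H3K9 peptide is measured by AlphaScreen, using a rabbit anti-monomethyl-H3K9 antibody with streptavidin donor and anti-IgG acceptor beads. Final levels are 20 nM enzyme, 500 nM peptide, 20 uM SAM; 2 h RT.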
BAZ2B inh: qHTS Assay for Inhibitors of BAZ2B | 360,000 tested, 4.4% active | AlphaScreen BAZ2B-H3K14Ac peptide displacement | AID 504333, 2011 | Potency, µM (doses to about 114 µM), for the others: top-dose activity change, negative = inhibition, hits mostly inhibitors; also: % is scaled to controls: 0 for no effect and ±100 for the full control effect; nearly all actives have a fitted effect of over 60% in size
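BAZ2B (50 nM) with biotin-H3(5-23)K14Ac peptide (50 nM) in PBS pH 7.4, 0.01% Tween-20, preformed 30 min, then compound 30 min at room temperature; top concentration 110uM. AlphaScreen streptavidin donor/nickel chelate acceptor beads (10 ug/mL final), 20 min dark, signal read.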
HP1b chromo inh: HTS for Inhibitors of HP1-beta Chromodomain Interactions with Methylated Histone Tails; AlphaScreen HP1-beta / biotin-H3K9me3 peptide binding; Potency, µM (highest dose often 114 µM), for inactives: at the top dose activity change, negative = inhibition, actives largely listed as inhibitors; Chromobox protein homolog 1 (Homo sapiens), P83916; 390,000 tested, 0.56% active; also: nearly all actives have a fitted effect of over 70% in size
Target sequence (P83916 whole entry, looked up): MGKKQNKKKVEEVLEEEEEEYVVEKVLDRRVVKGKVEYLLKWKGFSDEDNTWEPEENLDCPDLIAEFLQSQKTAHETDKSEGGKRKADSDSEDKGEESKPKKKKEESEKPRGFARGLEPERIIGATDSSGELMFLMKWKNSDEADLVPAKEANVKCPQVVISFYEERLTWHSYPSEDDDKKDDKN
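Compound inhibition of the preformed complex between 50 nM HP1-beta and 50 nM biotinylated H3K9me3 peptide was read by AlphaScreen. Buffer was PBS pH 7.4 with 0.01% Tween-20. Incubations ran 30 min at room temperature, with 10 ug/mL donor/acceptor beads.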
GLS inhibitor: qHTS for Inhibitors of Glutaminase (GLS); Glutaminase kidney isoform, mitochondrial (Homo sapiens), O94925; GLS enzymatic activity, qHTS titration; Potency, µM (top dose mostly 45.5 µM), for the others: top-dose activity change, negative = inhibition, hits mostly inhibitors; 410,000 tested, 0.21% active; AID 624170, 2012; also: % is scaled to controls: 0 for no effect and ±100 for the full control effect
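hKGA in 45 mM KH2PO4 pH 8.2, 0.02% Tween-20 with pin-transferred compounds; 1 mM L-glutamine (stock) plus glutamate oxidase/HRP/Amplex Red coupling added. Fluorescence read initially and after 30 min at RT.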
JMJD2A Tudor inh: qHTS Assay for Inhibitors of JMJD2A-Tudor Domain. Potency, µM (series often up to 114 µM), inactives show at the highest dose activity change, negative = inhibition, usual class: inhibitors. 390,000 tested, 4.4% active. AlphaScreen JMJD2A-Tudor / H3K4me3 peptide binding. Lysine-specific demethylase 4A (Homo sapiens), O75164; also: % is scaled to controls: 0 for no effect and ±100 for the full control effect; nearly all actives have a fitted effect of over 50% in size
* hit, by the source's call; [ ] = dose if it differs, or a comment. Calls follow the shape of the dose curve; as a rule, active = well fitted curve in the direction sought with a large enough effect; inconclusive = small, poorly fitted or top-dose-only effect, or another doubt; inactive = no such curve, though single readings can be large; an effect the other way counts as inactive or inconclusive. Potency is read from the fitted curve at half-maximal effect.

For Cc1ccc(C(=O)CSc2nc(C(C)C)nc3ccccc23)cc1 the results were G9a inh 31%, BAZ2B inh 70%, HP1b chromo inh 33%, GLS inhibitor 0% and JMJD2A Tudor inh 13%.
CN(C)S(=O)(=O)c1ccc(C(=O)NCC2CC2(Cl)Cl)cc1 (stereo unspecified) was read as G9a inh 2%[59 µM], BAZ2B inh 12%, HP1b chromo inh -7%, GLS inhibitor -8% and JMJD2A Tudor inh 13µM*.
Screening O=C1C(Nc2ccccc2)=C(N2CCCCC2)C(=O)c2ccccc21 returned G9a inh 18%[0.501 µM], BAZ2B inh 25µM*, HP1b chromo inh inconclusive, GLS inhibitor 0% and JMJD2A Tudor inh 40µM*.
`COc1ccc(S(=O)(=O)N2CCN(C(=O)C3COc4ccccc4O3)CC2)cc1` (stereo unspecified) gave G9a inh inconclusive, BAZ2B inh 18µM*, HP1b chromo inh inconclusive, GLS inhibitor inconclusive and JMJD2A Tudor inh 14µM*.
Screening CCC12CCCN3CCC4(C(=C(C(=O)OC)C1)Nc1ccccc14)C32 (stereo unspecified) returned G9a inh 2.8µM*, BAZ2B inh inconclusive, HP1b chromo inh -11%, GLS inhibitor -4% and JMJD2A Tudor inh inconclusive.
Screening CS(=O)(=O)c1cccc(-c2nnc(NC(=O)c3ccc4ncsc4c3)o2)c1 returned G9a inh inconclusive, BAZ2B inh 4%, HP1b chromo inh 27%, GLS inhibitor 11% and JMJD2A Tudor inh inconclusive.
Screening O=[N+]([O-])c1ccc(NN=Cc2ccccc2)nc1 returned HP1b chromo inh 27%, GLS inhibitor 21% and JMJD2A Tudor inh -15%.
`O=C1CCCN1CN1CCCCC1` gave G9a inh -131%[59 µM], BAZ2B inh 79µM*, HP1b chromo inh inconclusive, GLS inhibitor 9% and JMJD2A Tudor inh inconclusive.
Screening Cc1ccc(C(=O)Nc2ccc(S(=O)(=O)NCc3ccco3)cc2)cc1 returned G9a inh inconclusive, BAZ2B inh inconclusive, HP1b chromo inh -8%, GLS inhibitor -1% and JMJD2A Tudor inh inconclusive.
`CCc1nn(-c2ccccc2)c2nc(-c3cccc(OC)c3)c3cc(OC)c(OC)cc3c12` gave G9a inh 11%[59 µM], BAZ2B inh 3%, HP1b chromo inh -8%, GLS inhibitor 0% and JMJD2A Tudor inh -15%.
Screening Cc1ccc(C(C#N)c2ccc3c(C(F)(F)F)cc(C(F)(F)F)nc3n2)cc1 (stereo unspecified) returned G9a inh 11µM*, BAZ2B inh 8.9µM*, HP1b chromo inh 14µM*, GLS inhibitor 12% and JMJD2A Tudor inh 5.6µM*.
COc1ccc(Nc2ccc3cc(S(=O)(=O)N4CCCC4)ccc3n2)cc1Cl was read as G9a inh 19%[59 µM], BAZ2B inh 2%, HP1b chromo inh 41%, GLS inhibitor 5% and JMJD2A Tudor inh 7%.
For O=C(Sc1nnc(-c2ccccc2)o1)N1c2ccccc2Sc2ccccc21 the results were G9a inh 8.9µM*, BAZ2B inh inconclusive, HP1b chromo inh -20%, GLS inhibitor 8% and JMJD2A Tudor inh 50µM*.
`Cc1ccc(-c2ccc(CCC(=O)O)n2-c2ccc(O)cc2)cc1` gave G9a inh inconclusive, BAZ2B inh inconclusive, HP1b chromo inh -20%, GLS inhibitor 30% and JMJD2A Tudor inh inconclusive.
C=CCOCCN(C)C1=NS(=O)(=O)c2cc([N+](=O)[O-])ccc21 was read as G9a inh -2%, BAZ2B inh -12%, HP1b chromo inh 31%, GLS inhibitor -3% and JMJD2A Tudor inh -15%.
COc1ccc(N2CCN(CCCNC(=O)C(=O)c3c[nH]c4ccccc34)CC2)cc1 was read as G9a inh 40µM*, BAZ2B inh 14µM*, HP1b chromo inh 50µM*, GLS inhibitor 22% and JMJD2A Tudor inh 28µM*.
Screening COc1ccc(-c2sc3ccccc3c2-c2ccc(O)cc2)cc1 returned HP1b chromo inh 6%, GLS inhibitor 5% and JMJD2A Tudor inh -30%.
Cc1ccc2nc(SCC(=O)Nc3ccc(F)c([N+](=O)[O-])c3)[nH]c2c1 was read as G9a inh inconclusive, BAZ2B inh inconclusive, HP1b chromo inh -3%, GLS inhibitor 1% and JMJD2A Tudor inh -31%.
`O=C(CSc1ccc2nnc(-c3ccc(Cl)cc3)n2n1)N1CCCC1` gave G9a inh 35µM*, BAZ2B inh 10%, HP1b chromo inh 37%, GLS inhibitor -8% and JMJD2A Tudor inh -23%.
CC(C)CC(C(=O)NCc1ccccn1)N1C(=O)c2ccccc2C1=O (stereo unspecified) was read as G9a inh 24%[59 µM], BAZ2B inh -26%, HP1b chromo inh 33%, GLS inhibitor 0% and JMJD2A Tudor inh 2%.
For C=C(C)[C@H]1CC=C(CO)CC1 the results were G9a inh 26%[59 µM].
`O=C(O)CC12CC3CC(C1)CC(n1ncc(NCc4ccco4)c(Cl)c1=O)(C3)C2` gave G9a inh -45%, BAZ2B inh 11%, HP1b chromo inh 6%, GLS inhibitor 5% and JMJD2A Tudor inh -7%.
`O=C(NCc1ccccn1)c1cccc(S(=O)(=O)NCc2ccccc2)c1` gave G9a inh 15%, BAZ2B inh 56µM*, HP1b chromo inh 45%, GLS inhibitor 2% and JMJD2A Tudor inh -13%.
`CCOc1ccc(N=c2scc(-c3ccc(OC)cc3)n2CCO)cc1` gave G9a inh 2.8µM*, BAZ2B inh inconclusive, HP1b chromo inh -21%, GLS inhibitor 18% and JMJD2A Tudor inh inconclusive.
For COc1ccc(-c2sc3ccccc3c2-c2ccc(OCCN(C)C)cc2)cc1 the results were HP1b chromo inh inconclusive, GLS inhibitor -2% and JMJD2A Tudor inh 35µM*.
`Cc1cc(C)nc(SCC(=O)N/N=C/c2cc(C)n(-c3ccccc3C)c2C)n1` gave G9a inh 50µM*, BAZ2B inh 45µM*, HP1b chromo inh inconclusive, GLS inhibitor 20% and JMJD2A Tudor inh inconclusive.
O=[S+]([O-])(NC[C@H]1CCC[C@H](CN[S+](=O)([O-])c2c(F)cccc2F)C1)c1ccc2c(c1)OCCO2 was read as JMJD2A Tudor inh -14%.
